An excerpt weighted towards active compounds, which were near 1.1% of everything screened.
E-sel TNF inh: blocks E-selectin expression induced by TNF alpha; HUVEC TNFa-induced E-selectin immunofluorescence, high content; inhibition, % at 2 µM; 0.71% of 120,000 active; AID 1246;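 active = inhibition above the batch mean plus 3 SD, and confirmed as a hit on visual image review, cut at about 43% in these data; inconclusive = passes the inhibition cutoff but fails visual image review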;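 also: 0% = TNF-stimulated DMSO wells and 100% = unstimulated control wells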
F-actin modifier: modifiers of cytoskeleton assembly; inhibition, % at 2 µM; 0.18% of 91,000 active; HUVEC TNFa F-actin phalloidin imaging, high content;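 active = inhibition above the batch mean plus 3 SD and confirmed as a hit by visual image inspection, cut at about 30% in these data, passing the limit was not always enough; inconclusive = above the inhibition threshold but rejected on visual inspection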
VCAM1 TNFa inh: reduces TNF alpha induced VCAM1 expression in HUVEC; 0.48% of 95,000 active; HUVEC TNFa-induced VCAM-1 immunofluorescence, high-content imaging; inhibition, % at 2 µM;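 active = inhibition above the batch mean plus 3 SD, with images confirmed as a hit by eye, cut at about 37% in these data; inconclusive = inhibition above that limit but hit not confirmed in images; inactive = inhibition not above that limit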;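 also: 0% = TNF-stimulated DMSO wells and 100% = unstimulated control wells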
TNFa cytotox: toxic to HUVEC cells under TNF alpha stimulation | HUVEC TNFalpha-stimulated, Hoechst cell count, imaging | cell count reduction, % at 2 µM | 0.17% of 93,000 active | AID 848;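 active = cell count reduction exceeding the screen mean by over 5 SD, scaled to untreated wells per plate, cut at about 78% in these data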;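 also: cells counted after 24 h of TNF alpha exposure following the 1 h pretreatment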
The depositor's hits bear a star; ? = inconclusive; . = no result given.

SMILES	E-sel TNF inh	F-actin modifier	VCAM1 TNFa inh	TNFa cytotox
CCOC(=O)c1c(NC(=O)C2=C(C)NC(=S)NC2c2ccc(CC)cc2)sc(C)c1C (stereo unspecified)	-6.1	.	.	.
CCCOC(=O)C1=C(C)NC2=C(C(=O)CC(C)(C)C2)C1c1ccc(N(C)C)cc1 (stereo unspecified)	-0.2	44.5	-4.9	-6.5
Cc1ccc(NC(=O)Cn2cnc3sc(C(=O)NCCN(C)C)c(C)c3c2=O)cc1Cl	50.2*	-15.0	9.4	-1.4
CC(C)N1CC(O)=C(c2nc3ccccc3[nH]2)C1=N	.	.	.	100.0*
CCOC(=O)C1C(=O)CC(C)(O)C(C(=O)OCC)C1c1ccccc1 (stereo unspecified)	59.1*	19.1	-20.2	-5.9
CCC(=O)NCC(c1ccco1)N1CCN(c2ccc(OC)cc2)CC1 (stereo unspecified)	39.3	.	.	.
COc1ccccc1CC1(C)NC(=O)N(CC(=O)N2CC(C)OC(C)C2)C1=O (stereo unspecified)	87.2*	2.9	3.6	-0.8
CN(C)c1ncc(S(=O)(=O)c2ccc(Cl)cc2)c(-c2ccccc2)n1	8.4	10.5	12.1	1.9
Cc1cc(C(=O)Nc2nc3c(s2)CCCC3)no1	40.3*	.	4.3	-18.3
Cc1cccc(C)c1N1C(=O)CC(N(O)c2ccccc2)C1=O (stereo unspecified)	23.5	-13.2	22.8	0.4
COc1ccc(/C=C/C(=O)c2cc(F)ccc2OC(=O)c2ccc(OC)c(OC)c2)cc1OC	24.3	.	.	.
CC(=O)c1c(C(C)=O)c(C)n(NC(=O)c2ccccc2O)c1C	1.5	75.7*	-4.4	-16.2
O=C(CSc1nnc(COc2ccccc2)o1)N1CCN(c2ccccc2)CC1	-19.9	7.3	-10.2	-0.4
N=c1oc2c3c4c(cc2cc1C(=O)Nc1ccccc1)CCCN4CCC3	30.9	42.6*	26.0	9.9
Cn1c(N)c(Sc2ccc(F)cc2)c(=O)n(C)c1=O	4.9	.	.	.
O=C(N/N=C/C=C/c1ccccc1)c1n[nH]c2c1CCC2	10.3	17.5	68.2*	25.3
CC1(C)CC(=O)c2cc(OCC(=O)NCCCN3CCN(c4ccc(F)cc4)CC3)ccc2O1	.	47.9*	-3.0	-24.7
CN(Cc1ccccc1)c1nc(N)nc(Cl)c1C=O	-21.4	.	.	.
COc1ccc(Nc2nc(N3CCCC3)nc3ccccc23)c(OC)c1	-15.9	5.5	93.9*	5.9
CCCCOCCCNC(=O)c1cccs1	5.2	35.7	89.5*	-77.1
CC(C)(C)NC(=O)NC(=O)CSc1ncn[nH]1	99.8*	.	.	.
O=C(CCn1nnc2ccccc21)Nc1nnc(Cc2ccc(F)cc2)s1	46.8*	.	.	.
CCS(=O)(=O)NCC(c1ccco1)N1CCN(c2ccccc2)CC1 (stereo unspecified)	70.4*	.	.	.
Cc1cc(NC(=O)CSc2nc(-c3cccs3)cc(C(F)(F)F)n2)no1	-13.2	-9.9	52.7*	21.2
COCCCNC(CC(=O)Nc1ccccc1C(=O)OC)C(=O)O (stereo unspecified)	59.8*	2.0	-11.3	7.0
SMILES	E-sel TNF inh	F-actin modifier	VCAM1 TNFa inh	TNFa cytotox
Cc1ccc2[nH]c3c(c2c1)CCCC3=O	-7.2	-24.5	10.8	13.5
OCCCc1nc2n(n1)C(c1cccs1)C=C(c1ccc(Br)cc1)N2 (stereo unspecified)	-4.6	-3.9	-16.3	-7.9
O=[N+]([O-])c1cnccc1Nc1ccc(F)cc1	6.5	84.7*	53.3*	94.4*
Cc1nn(S(=O)(=O)c2cccs2)c(C)c1Sc1ccc([N+](=O)[O-])cc1	-76.4	1.3	6.4	-50.2
COc1cc(CC(=O)Oc2ccc3c(c2)OCO3)cc(OC)c1OC	91.4*	.	.	.
COc1ccccc1C(=O)Nc1ccc2c(c1)nc(CN1CCN(C(C)=O)CC1)n2C	21.3	6.5	90.2*	-10.5
CCC(C)NC(=O)c1nc2c(nnn2Cc2ccccc2Cl)c(=O)[nH]1 (stereo unspecified)	-15.0	.	.	.
CCNC(=S)N1CCN(c2ccc([N+](=O)[O-])cc2)CC1	-39.3	-10.8	0.6	-5.5
C=CCn1c(CSCc2ccc(C)cc2)nnc1SCC(=O)NCc1ccccc1	-9.1	5.8	1.6	-12.5
COc1ccc(-c2cc(C(=O)Nc3cc(C)n(Cc4ccc(Cl)cc4)n3)no2)cc1OC	.	23.6	51.5*	59.1
CC(C)Oc1ccccc1C1CC(=O)Nc2cc3c(cc21)OCCO3 (stereo unspecified)	-7.7	2.3	86.4*	45.5
O=C(Nc1ccccc1)c1cccnc1N1CCCC1	20.1	-19.9	12.6	14.0
Cc1occc1-c1nnc(SCC(=O)c2ccc(F)cc2)o1	-8.3	-26.3	12.4	-35.3
Cc1ccc(Nc2c([N+](=O)[O-])ccc3c2=NC2(CCCCC2)N=3)cc1	-83.2	9.5	-15.1	11.6
O=C(NCc1ccco1)c1ccc2c(=O)n(-c3ccccc3)c(=S)[nH]c2c1	.	3.6	-10.8	10.0
CCOC(=O)C(C)Oc1cccc2c(=O)n(CC(=O)Nc3cccc(OC)c3)ccc12 (stereo unspecified)	66.7*	-17.9	5.4	-14.0
Cn1c(C(=O)NCCN2CCOCC2)cc2sccc21	.	-14.5	64.1	88.3*
COc1cccc(C(=O)N/N=C/c2ccc(OC3CSC3)cc2)c1	10.4	-134.6	.	93.9*
O=S(=O)(NCC(c1ccco1)N1CCN(c2ccccc2)CC1)c1ccc(F)cc1 (stereo unspecified)	68.7*	.	.	.
O=C(NCCCCc1ccccc1)c1ccccc1Cl	-2.9	.	.	.
CCOc1ccc(-n2c(SCC(=O)Nc3ccc(OC)cc3)nc3c(c2=O)SCC3)cc1	-13.5	7.3	59.5*	81.7*
COCCCNC(=O)c1cn(C)c(=O)c2cc(OC)c(OC)cc12	.	-24.9	?	100.0*
COc1ccc(-n2nc([N+](=O)[O-])c(=NCCc3ccc(Cl)cc3)n2O)cc1	55.5*	14.6	3.5	2.4
Cc1c(Br)c([N+](=O)[O-])nn1CC(=O)Nc1sc2c(c1C(=O)OC(C)C)CCCC2	63.8*	7.7	10.2	-4.5
Cn1c2ccccc2n2c(=O)c(=O)n(CC(=O)N3CCCc4ccccc43)nc12	8.2	.	.	.
SMILES	E-sel TNF inh	F-actin modifier	VCAM1 TNFa inh	TNFa cytotox
Cc1nc(-c2cccnc2)sc1C(=O)Nc1cccc(C(F)(F)F)c1	23.6	52.3*	7.3	-22.5
COc1ccc(NC(=O)N2CCn3c2nc2ccccc23)cc1	-4.3	-38.2	58.0*	5.7
CCOc1ccc(C2=NNC(c3cccs3)=Nc3ccc(OC)cc32)cc1OCC	-2.0	-20.1	-1.3	-5.9
O=C(Oc1ccccc1N1C(=O)C2CC=CCC2C1=O)c1ccc(Br)cc1 (stereo unspecified)	78.0*	.	.	.
CCOC(=O)c1sc(NC(=O)CSc2nc3c(cc2C#N)CCC3)c(C#N)c1C	10.2	18.4	86.4*	-61.4
CCCCS(=O)(=O)/C=C\C1C2C=CC(C2)C1S(=O)(=O)CCCC (stereo unspecified)	-18.1	-29.5	17.4	49.0
CCCn1c(=NC(=O)c2ccco2)c(C(=O)OCC)cc2c(=O)n3ccccc3nc21	57.9*	-7.1	-9.4	13.4
Cc1cc(C)cc(OCc2nnc(SCC(=O)N3CCN(c4ccccc4)CC3)o2)c1	14.5	?	100.0*	.
O=C(O)CN1C(=O)C2(OCCCO2)c2ccccc21	-2.1	-8.0	9.3	5.3
CCOC(=O)C1=C(CC)OC(N)=C(C#N)C1c1cc(OC)ccc1OC (stereo unspecified)	94.5*	.	.	.
C=CCNS(=O)(=O)c1nc(C)c(Cl)c(C)c1C#N	78.5*	.	.	.
CCOc1ccc(OCC)c(NC(=O)C2CCN(S(=O)(=O)c3cnc[nH]3)CC2)c1	-8.6	-5.1	-7.0	-6.0
N#Cc1cc2c(nc1SCC(=O)N1CCCCC1)CCCC2	-5.9	6.7	52.4*	19.4
C=CCc1ccccc1OCC(O)CNC (stereo unspecified)	4.3	66.9*	56.4*	93.6*
